# High-throughput results: PubChem, several laboratories
# Sampled rows, rich in hits. Any-hit rate of the full collection: about 4.3%.
# BoNT F protease: BoNT/F light chain protease inhibitors, primary screen, biochemical, flow cytometry, MLPCN library | actives 0.22% (n = 360,000) | Botulinum neurotoxin type F light chain protease (Clostridium botulinum) | Multiplex microsphere protease cleavage assay | inhibition, % at 10 µM; in the data active means inhibition above about 35%, passing the limit was not always enough; inconclusive means no clear call, values can overlap the other calls; further: plate controls were buffer without enzyme for full effect and enzyme alone for no effect
# BoNT-A LC inh2: BoNT/A light chain protease inhibitors, primary screen, biochemical, flow cytometry, MLPCN library | Botulinum neurotoxin type A light chain protease (Clostridium botulinum A str. ATCC 3502) | multiplex microsphere protease substrate cleavage | inhibition, % at 10 µM | actives 0.17% (n = 360,000); further: plate controls were buffer without enzyme for full effect and enzyme alone for no effect
# Autofluor counter: counter-screen for toxin protease inhibitors: compound fluorescence; compound autofluorescence counterscreen, microsphere flow cytometry; active compounds read high; fluorescence intensity (no concentration beside the values); actives 3.1% (n = 360,000); AID 624483; in the data active means fluorescence intensity above about 16000; inconclusive means no clear call, values can overlap the other calls
# Anthrax LF prot: Bacillus anthracis LF protease inhibitors, primary screen, biochemical, multiplex microsphere, MLPCN library; Lethal factor (Bacillus anthracis), P15917; actives 0.12% (n = 360,000); multiplex microsphere protease cleavage assay; inhibition, % at 10 µM; further: plate controls were buffer without enzyme for full effect and enzyme alone for no effect
# MazEF act: activators of E. coli MazEF toxin-antitoxin RNase, primary screen, biochemical, fluorescence, uHTS; activation, % at 20 µM; FAM/BHQ RNA-DNA oligo cleavage fluorescence, 5 h; actives 0.32% (n = 350,000); Endoribonuclease toxin MazF (Escherichia coli (strain K12)), P0AE70; AID 504720, 2011; in the data active means activation above about 50%
# Target sequence (P0AE70 whole entry, looked up): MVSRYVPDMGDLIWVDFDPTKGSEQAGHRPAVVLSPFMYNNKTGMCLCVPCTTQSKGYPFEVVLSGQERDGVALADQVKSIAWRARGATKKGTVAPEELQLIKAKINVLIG
# PfHsp40 rescue: rescue of yeast from PfHsp40 toxicity, primary screen, S. cerevisiae, ATP luminescence; AID 504582, 2011; growth rescue, % at 12.5 µM; S. cerevisiae expressing PfHsp40, growth rescue; actives 0.68% (n = 340,000); in the data active means growth rescue above about 28%, passing the limit was not always enough; inconclusive means no clear call, values can overlap the other calls;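 further: yeast W303a lacking pdr1 and pdr3 grown in galactose medium; growth measured after three days at 30 °C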
# Active calls of the source: *; ? = inconclusive; . = no result shown. Unless noted, no stated cut-off is given here; in the data, active means inhibition above about 30%; inconclusive means no clear call, values can overlap the other calls; inactive means below that.
SMILES,BoNT F protease,BoNT-A LC inh2,Autofluor counter,Anthrax LF prot,MazEF act,PfHsp40 rescue
O=C(Nc1cc(S(=O)(=O)N2CCCCCC2)ccc1OCC(F)(F)F)c1cnccn1,-3.4,-2.2,6763,-3.6,6.6,-0.9
CCC(C)(C)n1nnnc1C(c1cc2cc(OC)c(OC)cc2[nH]c1=O)N1CCc2ccccc21 (stereo unspecified),-5.8,-4.1,24005*,1.9,-11.7,-0.3
COc1ccc(C(=O)N2CCN(S(=O)(=O)c3ccc(Cl)cc3)CC2)cc1OC,7.9,4.0,21574*,3.8,-1.5,-0.7
CCOc1cccc(/C=N/NC(=O)c2cc(-c3cccn3C)n[nH]2)c1O,-3.0,-2.4,4263,4.7,-8.2,36.3*
COc1cc(-c2noc(C)c2C(=O)NCCCn2ccnc2)cc(OC)c1OC,-4.6,0.4,3047,-2.7,-3.3,6.5
C[C@@H]1C[C@@H]([C@H](O)CC2CC(=O)NC(=O)C2)C(=O)[C@@H](C)C1,-2.7,-0.1,4336,0.8,5.7,40.4*
C/C(=N\NC(=O)CCC(=O)Nc1ccc(C)c(C)c1)C1CC1,-4.0,0.1,6124,-0.8,3.0,-0.8
O=S(=O)(NC1CC2CCC1C2)c1ccc(Br)cc1 (stereo unspecified),3.6,0.1,3799,-8.9,-35.9,67.4*
Cc1ccc(C(=O)N2CCCC(C(=O)c3ccc(Cl)cc3C)C2)cn1 (stereo unspecified),-3.9,-0.1,5301,-3.9,4.0,1.2
Cc1ccc(NCCC(=O)c2ccc(Cl)cc2)cc1C,-6.5,-1.0,24235*,-1.3,-8.8,-2.1
O=C(Cc1ccccc1)NC1CCN(S(=O)(=O)c2ccc(C(=O)O)cc2)CC1,0.9,-0.5,7370,-1.9,9.0,0.3
COC(=O)C(NC(=O)C(NC(=O)c1ccccc1)C(C)C)C(C)C (stereo unspecified),2.1,0.7,22539*,1.0,7.2,0.6
Nc1ccccc1-c1nc2ccccc2s1,-1.1,3.1,3215,-1.2,3.5,0.0
COCC(=O)NC1CCN(S(=O)(=O)c2ccc(C(=O)O)cc2)CC1,1.1,-1.7,20353*,-1.2,2.7,0.0
N#CCC1c2ccccc2CCN1C(=O)Nc1ccc(C(F)(F)F)cc1 (stereo unspecified),-5.4,-0.9,16726*,-7.2,1.8,2.0
Oc1ccc(C=NNC(=S)Nc2ccccc2)nc1,-8.0,0.2,3657,-3.0,3.6,.
O=C1CSCC(=O)N1c1ccccc1,-0.8,-0.3,2828,-1.5,1.1,0.2
COc1ccc(Cc2c(-c3ccccc3)nc3cc(C)c(Br)c(C)n23)c(C)c1,-13.3,-0.3,6172,0.5,.,.
O=C(CSCCc1ccccn1)Nc1ccc(Br)cn1,-1.2,0.0,23013*,0.1,3.1,0.7
CCOc1cc(C2NC(=O)CCC2[N+](=O)[O-])cc(Br)c1OCC (stereo unspecified),6.1,-3.1,3763,3.1,-19.6,0.6
O=C1CC(c2ccccc2)CC2=C1CN(C1CCCCC1)CN2 (stereo unspecified),-6.8,-3.0,23766*,-6.6,0.9,1.5
C/C(=N\NC(=O)C(C)Oc1ccc([N+](=O)[O-])cc1)c1ccccn1 (stereo unspecified),-3.7,?,24747*,-5.3,4.9,-1.0
CC=C1OC(n2cnc3c(N)ncnc32)C(O)C1O (stereo unspecified),-10.0,-1.1,6168,-4.0,.,.
O=[N+]([O-])c1ccc(OCCO)c(P(=O)(c2ccccc2)c2ccccc2)c1,?,3.9,3318,14.7,7.6,-1.8
O=S(=O)(Nc1ccccc1F)c1ccc2nsnc2c1,-5.4,-0.1,10528,-0.1,2.4,?
COc1ccccc1N1CCN(CC(O)COc2c(OC)cccc2OC)CC1 (stereo unspecified),0.8,0.6,19582*,-0.6,3.1,0.1
CC(C)c1cc(-c2cc(C(=O)NCc3ccccc3)on2)nc(NC2CCCC2)n1,-6.1,-0.6,3783,-3.8,-1.2,5.4
CC(C)CNC(=O)C(=O)NC1CCCC1,-5.7,0.0,3146,-2.8,7.6,0.1
